# Screening results from PubChem BioAssay.
# Vaccinia mCherry = inhibitors of vaccinia virus infection (mCherry reporter signal). Vaccinia virus mCherry reporter infection, fluorescence. Potency, µM (series often up to 36.5 µM), for inactives: top-dose activity change, negative = inhibition, actives largely listed as inhibitors. 0.63% of 310,000 active. AID 720579; calls by dose curve; tested in A549 cells; note: potency is the fitted concentration of half-maximal effect; nearly all actives have a fitted effect of over 35% in size
# MARV entry inh = blocks Marburg virus binding to or entry into cells | Marburg virus pseudotyped entry inhibition, cell reporter | Potency, µM (top dose mostly 37.8 µM), without a hit: at the highest dose activity change, negative = inhibition, usual class: inhibitors | 1.8% of 300,000 active; calls by dose curve; tested in HEK293 cells; note: potency is the fitted concentration of half-maximal effect
# LASV entry inh = inhibitors of Lassa virus binding or cell entry. Lassa virus pseudotype entry inhibition, cell reporter. Potency, µM (series often up to 37.9 µM), for inactives: at the highest dose activity change, negative = inhibition, hits mostly inhibitors. 1.2% of 300,000 active. AID 540256; calls by dose curve; tested in HEK293 cells; note: potency is the fitted concentration of half-maximal effect; nearly all actives have a fitted effect of over 50% in size
# VACV Venus inh = inhibitors of vaccinia virus (Venus reporter) | 0.46% of 330,000 active | Vaccinia virus Venus reporter expression, fluorescence | Potency, µM (titrated, usually from 36.5 µM), for the others: at the top dose activity change, negative = inhibition, usual class: inhibitors; calls by dose curve; tested in A549 cells; note: potency is the fitted concentration of half-maximal effect; nearly all actives have a fitted effect of over 30% in size
# HCMV inh = human cytomegalovirus inhibition. HFF cells, HCMV-luciferase reporter, 72 h; stronger effect = lower value. activity change, negative = inhibition, % at 57.5 µM. 4.5% of 410,000 active; in the data active = activity change below about -60%; inconclusive = no clear call, values can overlap the other calls; inactive = above about -39%
#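 After 16 h attachment at 37C, HFF cells received test compound and HCMV-luciferase (1 PFU/cell); reporter luminescence read 72 h later, data normalized against buffer-only and known inhibitor Salinomycin.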
# FMDV antiviral = antivirals against foot and mouth disease virus. FMDV antiviral cell-based qHTS. Potency, µM (top dose mostly 57.9 µM), without a hit: at the top dose activity change, negative = inhibition, usual class: inhibitors. 1.2% of 410,000 active; calls by dose curve; tested in HEK293T cells; note: read-out not given here; potency is the fitted concentration of half-maximal effect; nearly all actives have a fitted effect of over 45% in size
# Numbers without * were called inactive; i = inactive; ? = inconclusive; nt = no result given; ! = not confirmed by another sample; [ ] = dose if it differs, or a comment. The list is not random: actives were taken first. Their share in the collection is about 6.5%. % is set by controls: 0 for no effect and ±100 for the full control effect.
SMILES,Vaccinia mCherry,MARV entry inh,LASV entry inh,VACV Venus inh,HCMV inh,FMDV antiviral
COc1cc(CNC23CC4CC(CC(C4)C2)C3)ccc1OCc1ccccc1,i,5µM*,20%[46.1 µM],-7%,-28,-8%
COc1ccc(/C=N/Nc2nncc3ccccc23)cc1,-4%,?,?,-7%,98,3.5µM*
Cc1ccc(O)c(C(CC(=O)NCc2cccnc2)c2ccccc2)c1 (centres undefined),7%,?,2%,2%,-19,-20%
CC(=O)N1CCN(C(=O)CCc2nc3ccccc3c(=O)[nH]2)CC1,nt,21%,15%,nt,3,-25%
N#CC1=C2N=C(N)c3ccccc3N2C2=C(C(=O)CCC2)C1c1cccc(Cl)c1 (centres undefined),nt,?,?,nt,-70*,-3%
COc1ccccc1C(=O)Nc1ccnn1C1CCN(CC2CC=CCC2)CC1 (centres undefined),nt,nt,nt,nt,-39,?
CCc1ccc(C(=O)NNc2ccc(C)c(Cl)c2)cc1,?,?,?,8%,-8,-1%
Cc1ccc(C(=O)NCCSC(C)(C)C)cc1,nt,8.9µM*,10µM*,-19%,149,-21%
O=C(Nc1cccc(S(=O)(=O)N2CCOCC2)c1)c1ccccc1[N+](=O)[O-],nt,nt,nt,nt,-1,2%
COc1ccc(-c2coc3c(C(=O)Nc4cccc(C(C)=O)c4)cccc23)c(C)c1,-3%,nt,nt,-16%,-24,0%
CC(C)N1C(=O)S/C(=C/c2ccc(Sc3nc4ccccc4[nH]3)o2)C1=O,?,?,?,?,-85*,11µM*
CCn1c(-c2ccccc2F)nc2cc(C(=O)N3CCNC(=O)C3CC(=O)OC)cc(NC(C)=O)c21 (centres undefined),2%,nt,nt,10%,nt,2%
CC(C)(C)C(=O)Nc1ccc(NC(=O)C(C)(C)C)cc1,-3%,nt,nt,-10%,-84*,17%
Cc1ncc2c(c1CNS(=O)(=O)c1cccs1)CCN(C(=O)/C=C/c1cc(F)cc(F)c1)C2,-20%,nt,nt,-12%,nt,-5%
COc1cccc(/C=C(\C#N)c2nc3ccc(C)cc3[nH]2)c1OCC(=O)O,nt,nt,nt,nt,28,-1%
COC(=O)c1cc(CNC(=O)c2cccc3ccccc23)cc(NC(=O)c2ccccc2OC)c1,-13%,nt,nt,4%,nt,8%
COc1cc(NC(=O)c2cccs2)c(C(=O)OCC(=O)c2cc(C)n(-c3ccccc3)c2C)cc1OC,-17%,3.5µM*,?,-2%,-34,4µM*
CN(Cc1ccon1)C(=O)c1cnn(-c2ncc3c(n2)-c2ccccc2CCC3)c1C1CC1,-14%,nt,nt,0%,nt,20%
CC1(C)C(C=C(Cl)Cl)C1C(=O)Nc1ccc([N+](=O)[O-])cc1 (centres undefined),?,?,?,18µM*,-96*,?
C=CCc1cccc(/C=N/NC(=O)C(C)Nc2cccc(C)c2)c1O (centres undefined),?,?,11µM*,-17%,-80*,-13%
CC(C1CC1)N(Cc1ccccc1)C(=O)NC(=O)c1ccc(F)cc1 (centres undefined),-3%,5%,11µM*,-26%,20,12%
Cc1ccc(N2CC(C(=O)NNC(=O)c3ccc(F)cc3)CC2=O)cc1 (centres undefined),nt,nt,nt,nt,18,-9%
CCOc1ccc(NC(=O)CSC2=C(C#N)[C@H](c3ccc4c(c3)OCO4)CC(=O)N2)cc1,nt,5%[46.1 µM],nt,nt,nt,nt
COc1ccc(N=C2NC(=O)/C(=C/c3ccco3)S2)cc1,nt,nt,nt,nt,-68*,56%
CN(C)c1ccc(C(=O)N2CCCC(Cn3cc(C(=O)N4CCCC4)nn3)C2)cc1 (centres undefined),i,nt,nt,-13%,nt,-3%
SMILES,Vaccinia mCherry,MARV entry inh,LASV entry inh,VACV Venus inh,HCMV inh,FMDV antiviral
Cn1cc([N+](=O)[O-])c(C(=O)Nc2ccc(C(=O)N3CCCCC3)cc2)n1,-24%,5%,0%,-10%,-34,13%
CCOC(=O)c1c(C)oc2ncnc(N3CCN(c4cccc(Cl)c4)CC3)c12,-24%,0%[46.1 µM],-3%[46.1 µM],-14%,-26,28µM*
Clc1ccc(COC(Cn2ccnc2)c2ccc(Cl)cc2Cl)cc1 (centres undefined),-10%,-40%,-29%,?,-23,32µM*!
CCCCNC(=S)N(C)/N=C/c1c(F)cccc1F,-15%,3%,-19%,-8%,-90*,-3%
O=C(CN1CCCN(Cc2cccc(F)c2)S1(=O)=O)Nc1ccc2c(c1)OCCO2,-11%,nt,-12%[46.1 µM],-6%,-12,-13%
CNc1nc2cnc(Nc3cccc(OC)c3)cc2n1Cc1ccc(OC)c(OC)c1,nt,nt,nt,nt,24,nt
CC(=O)N1C(=O)N(C(C)=O)C2C1N(C)C(=O)N2C(C)=O (centres undefined),-5%,3%[46.1 µM],1%[46.1 µM],-2%,-5,9%
O=[N+]([O-])c1cc2c(ccc3occc32)o1,nt,nt,nt,nt,-73*,nt
O=C(/C=C/c1ccco1)Nc1nc(-c2ccc(F)c(F)c2)cs1,nt,nt,nt,nt,nt,35µM*
Cc1ccc(NC(=O)c2c(C)oc3ccc(O)c(CN4CCN(Cc5ccccc5)CC4)c23)cc1,-18%,10µM*,?,0%,-21,-19%
C[C@@H]1CN([C@H](C)CO)C(=O)CCCn2nncc2CO[C@H]1CN(C)Cc1ccccc1C(F)(F)F,-2%,nt,nt,-15%,-19,?
COc1ccc(O)c(/C=N/NC(=O)c2ccc(N3CCCC3=O)cc2)c1,2.8µM*,?,?,?,?,-19%
COc1ccc(/C=N/NC(=O)c2[nH]c3ccc(Br)cc3c2-c2ccccc2)cc1,?,?,?,?,nt,-18%
Oc1ccccc1-c1cc(-c2ccccc2)no1,nt,?,?,-8%,176,10%
COc1ccc(N(CC(=O)N/N=C/c2ccc(F)cc2)S(=O)(=O)c2ccccc2)cc1,-31%,?,?,-23%,-69*,-2%
COc1ccc(Oc2ncc3nc(-c4cccc(C#N)c4)c(=O)n(CCC#N)c3n2)cc1,nt,nt,nt,nt,nt,-32%
O=C1c2ccccc2C(=O)c2c(NCCCN(CCO)CCO)cccc21,?,?,6%,-10%,-103*,?
Cc1ccc(NC(=O)c2ccc(OCc3c(C)noc3C)cc2)cc1C,-19%,10µM*,?,-28%,?,32µM*
Cc1ccc(Nc2nc(-c3c(C)nc4ncccn34)cs2)cc1,?,?,?,?,8,?
CCN(CC)c1ccc(/C=C/c2ccncc2)cc1,6%,nt,nt,i,nt,nt
O=C(Nc1cccc(C(F)(F)F)c1)N1CCC(CN2CCCCCC2)CC1,-7%,nt,4%[46.1 µM],-12%,-11,-9%
COc1ccc2ncc(S(=O)(=O)c3ccccc3)c(N3CCN(c4ccccc4)CC3)c2c1,-29%,?,?,-16%,-68*,?
